{"source": "paper PMC12820563", "about": "“FoxP3 forms a head-to-head dimer in vivo and stabilizes its multimerization on adjacent microsatellites”", "note": "Over roughly 16,000 sequences, “rpm ratio (pull-down/input)” has its median near 0.5; the highest 2% begin near 5.5. The sample holds the highest values, similar sequences and a random draw of the others, so the mix is not that of the screen."}
{"target": "T1, MBP-FoxP3dN (Mus musculus, UniProt Q99JB6 188-423)", "T1 sequence": "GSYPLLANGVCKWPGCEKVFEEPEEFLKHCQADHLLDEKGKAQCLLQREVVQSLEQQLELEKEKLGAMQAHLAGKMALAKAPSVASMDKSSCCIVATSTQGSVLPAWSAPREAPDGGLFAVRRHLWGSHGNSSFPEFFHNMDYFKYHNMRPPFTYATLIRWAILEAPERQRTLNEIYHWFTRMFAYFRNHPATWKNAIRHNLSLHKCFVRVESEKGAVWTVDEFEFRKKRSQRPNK", "experiment": "PD-seq (MBP pull-down with sequencing); 20 mM Tris-HCl pH 7.5, 100 mM NaCl, 1.5 mM MgCl2, 0.4 uM protein, 0.1 uM dsDNA library, 30 min, room temperature, amylose pull-down; high values mean tight binding", "conditions": "protein: recombinant; tags: His6-MBP; chain copies: 2; dsDNA, one strand shown", "outline": "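A fragment of mouse FoxP3 or FoxP1 without its N-terminus, carrying a His6-MBP tag and produced in E. coli, was combined at 0.4 µM with a 0.1 µM degenerate double-stranded DNA library filled in with Klenow. The mixture sat for 30 min at room temperature in Tris pH 7.5 buffer containing NaCl and MgCl2. Protein–DNA complexes were captured on amylose resin, washed three times, and the DNA was freed with proteinase K, barcoded by PCR and sequenced on Illumina. Binding is expressed as reads-per-million enrichment of pull-down over input, with replicates pooled.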"}
{"sequence": "GATGATTGTTCTCCCAGCTGATGAATTGGTTATGTCGAGTAAACAAATTTTCCTAATCTTTCTGTTCAAGCGCCATCTAC", "binding signal": "2.38 RPM ratio (pull-down/input)"}
{"sequence": "GATGATTGTTCTCCCAGCTGATGAATTGTGTAAATCGAGTAAACAAATTTTCCTAATCTTTCTGTTCAAGCGCCATCTAC", "binding signal": "0.96 RPM ratio (pull-down/input)"}
{"sequence": "GATGATTGTTCTCCCAGCTGATGAATTACGTGACTCGAGTAAACAAATTTTCCTAATCTTTCTGTTCAAGCGCCATCTAC", "binding signal": "0.737 RPM ratio (pull-down/input)"}
{"sequence": "GATGATTGTTCTCCCAGCTGATGAATTCAGTATATCGAGTAAACAAATTTTCCTAATCTTTCTGTTCAAGCGCCATCTAC", "binding signal": "2.12 RPM ratio (pull-down/input)"}
{"sequence": "GATGATTGTTCTCCCAGCTGATGAATTCATAGGCTCGAGTAAACAAATTTTCCTAATCTTTCTGTTCAAGCGCCATCTAC", "binding signal": "0.321 RPM ratio (pull-down/input)"}
{"sequence": "GATGATTGTTCTCCCAGCTGATGAATTTATCCGTTCGAGTAAACAAATTTTCCTAATCTTTCTGTTCAAGCGCCATCTAC", "binding signal": "0.58 RPM ratio (pull-down/input)"}
{"sequence": "GATGATTGTTCTCCCAGCTGATGAATTATGTTGGTCGAGTAAACAAATTTTCCTAATCTTTCTGTTCAAGCGCCATCTAC", "binding signal": "6.57 RPM ratio (pull-down/input)"}
{"sequence": "GATGATTGTTCTCCCAGCTGATGAATTATGTTCATCGAGTAAACAAATTTTCCTAATCTTTCTGTTCAAGCGCCATCTAC", "binding signal": "1.09 RPM ratio (pull-down/input)"}
{"sequence": "GATGATTGTTCTCCCAGCTGATGAATTATGATGATCGAGTAAACAAATTTTCCTAATCTTTCTGTTCAAGCGCCATCTAC", "binding signal": "1.63 RPM ratio (pull-down/input)"}
{"sequence": "GATGATTGTTCTCCCAGCTGATGAATTGCCTTTGTCGAGTAAACAAATTTTCCTAATCTTTCTGTTCAAGCGCCATCTAC", "binding signal": "0.946 RPM ratio (pull-down/input)"}
{"sequence": "GATGATTGTTCTCCCAGCTGATGAATTGCTTAAATCGAGTAAACAAATTTTCCTAATCTTTCTGTTCAAGCGCCATCTAC", "binding signal": "0.457 RPM ratio (pull-down/input)"}
{"sequence": "GATGATTGTTCTCCCAGCTGATGAATTCTGCAACTCGAGTAAACAAATTTTCCTAATCTTTCTGTTCAAGCGCCATCTAC", "binding signal": "5.96 RPM ratio (pull-down/input)"}
{"sequence": "GATGATTGTTCTCCCAGCTGATGAATTCTAATCATCGAGTAAACAAATTTTCCTAATCTTTCTGTTCAAGCGCCATCTAC", "binding signal": "0.567 RPM ratio (pull-down/input)"}
{"sequence": "GATGATTGTTCTCCCAGCTGATGAATTTGTTTGTTCGAGTAAACAAATTTTCCTAATCTTTCTGTTCAAGCGCCATCTAC", "binding signal": "7.56 RPM ratio (pull-down/input)"}
{"sequence": "GATGATTGTTCTCCCAGCTGATGAATTGTTTCTGTCGAGTAAACAAATTTTCCTAATCTTTCTGTTCAAGCGCCATCTAC", "binding signal": "1 RPM ratio (pull-down/input)"}
{"sequence": "GATGATTGTTCTCCCAGCTGATGAATTGCGCAATTCGAGTAAACAAATTTTCCTAATCTTTCTGTTCAAGCGCCATCTAC", "binding signal": "5.72 RPM ratio (pull-down/input)"}
{"sequence": "GATGATTGTTCTCCCAGCTGATGAATTGTGTCCTTCGAGTAAACAAATTTTCCTAATCTTTCTGTTCAAGCGCCATCTAC", "binding signal": "1.89 RPM ratio (pull-down/input)"}
{"sequence": "GATGATTGTTCTCCCAGCTGATGAATTATAGAACTCGAGTAAACAAATTTTCCTAATCTTTCTGTTCAAGCGCCATCTAC", "binding signal": "0.249 RPM ratio (pull-down/input)"}
{"sequence": "GATGATTGTTCTCCCAGCTGATGAATTGGCGGCCTCGAGTAAACAAATTTTCCTAATCTTTCTGTTCAAGCGCCATCTAC", "binding signal": "0.449 RPM ratio (pull-down/input)"}
{"sequence": "GATGATTGTTCTCCCAGCTGATGAATTCGAGCATTCGAGTAAACAAATTTTCCTAATCTTTCTGTTCAAGCGCCATCTAC", "binding signal": "4.97 RPM ratio (pull-down/input)"}
{"sequence": "GATGATTGTTCTCCCAGCTGATGAATTCTTCGATTCGAGTAAACAAATTTTCCTAATCTTTCTGTTCAAGCGCCATCTAC", "binding signal": "0.253 RPM ratio (pull-down/input)"}
{"sequence": "GATGATTGTTCTCCCAGCTGATGAATTATTCATTTCGAGTAAACAAATTTTCCTAATCTTTCTGTTCAAGCGCCATCTAC", "binding signal": "0.406 RPM ratio (pull-down/input)"}
{"sequence": "GATGATTGTTCTCCCAGCTGATGAATTGTATCTGTCGAGTAAACAAATTTTCCTAATCTTTCTGTTCAAGCGCCATCTAC", "binding signal": "1.2 RPM ratio (pull-down/input)"}
{"sequence": "GATGATTGTTCTCCCAGCTGATGAATTATGTGTTTCGAGTAAACAAATTTTCCTAATCTTTCTGTTCAAGCGCCATCTAC", "binding signal": "4.42 RPM ratio (pull-down/input)"}
{"sequence": "GATGATTGTTCTCCCAGCTGATGAATTGTTTATTTCGAGTAAACAAATTTTCCTAATCTTTCTGTTCAAGCGCCATCTAC", "binding signal": "6.99 RPM ratio (pull-down/input)"}
{"sequence": "GATGATTGTTCTCCCAGCTGATGAATTTTTGGTGTCGAGTAAACAAATTTTCCTAATCTTTCTGTTCAAGCGCCATCTAC", "binding signal": "0.396 RPM ratio (pull-down/input)"}
{"sequence": "GATGATTGTTCTCCCAGCTGATGAATTCGGCACATCGAGTAAACAAATTTTCCTAATCTTTCTGTTCAAGCGCCATCTAC", "binding signal": "0.778 RPM ratio (pull-down/input)"}
{"sequence": "GATGATTGTTCTCCCAGCTGATGAATTTTCTCGCTCGAGTAAACAAATTTTCCTAATCTTTCTGTTCAAGCGCCATCTAC", "binding signal": "0.241 RPM ratio (pull-down/input)"}
{"sequence": "GATGATTGTTCTCCCAGCTGATGAATTCCCATTGTCGAGTAAACAAATTTTCCTAATCTTTCTGTTCAAGCGCCATCTAC", "binding signal": "0.454 RPM ratio (pull-down/input)"}
{"sequence": "GATGATTGTTCTCCCAGCTGATGAATTGTAGCTCTCGAGTAAACAAATTTTCCTAATCTTTCTGTTCAAGCGCCATCTAC", "binding signal": "0.791 RPM ratio (pull-down/input)"}
{"sequence": "GATGATTGTTCTCCCAGCTGATGAATTGGCATTCTCGAGTAAACAAATTTTCCTAATCTTTCTGTTCAAGCGCCATCTAC", "binding signal": "3.49 RPM ratio (pull-down/input)"}
{"sequence": "GATGATTGTTCTCCCAGCTGATGAATTTGTATTCTCGAGTAAACAAATTTTCCTAATCTTTCTGTTCAAGCGCCATCTAC", "binding signal": "5.9 RPM ratio (pull-down/input)"}
{"sequence": "GATGATTGTTCTCCCAGCTGATGAATTATGTTGTTCGAGTAAACAAATTTTCCTAATCTTTCTGTTCAAGCGCCATCTAC", "binding signal": "7.62 RPM ratio (pull-down/input)"}
{"sequence": "GATGATTGTTCTCCCAGCTGATGAATTATGTTGATCGAGTAAACAAATTTTCCTAATCTTTCTGTTCAAGCGCCATCTAC", "binding signal": "7.26 RPM ratio (pull-down/input)"}
{"sequence": "GATGATTGTTCTCCCAGCTGATGAATTATGTCTTTCGAGTAAACAAATTTTCCTAATCTTTCTGTTCAAGCGCCATCTAC", "binding signal": "1.78 RPM ratio (pull-down/input)"}
{"sequence": "GATGATTGTTCTCCCAGCTGATGAATTATCTTGGTCGAGTAAACAAATTTTCCTAATCTTTCTGTTCAAGCGCCATCTAC", "binding signal": "0.323 RPM ratio (pull-down/input)"}
